About 83,000 compounds went through this panel and 20% of them were active in at least one assay; those are over-represented in the sample as a whole.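 Single-dose data. Exposure time 48 hours. Values below 10 considered active.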 A number with no mark means an inactive call. The source made the active and inactive calls.

16 molecules from PubChem BioAssay (NCI) can be followed below.

Among the test systems are T-47D breast; BT-549 breast; MDA-MB-435 melanoma; SW-620 colon; MCF7 breast; HCT-116 colon; HCC-2998 colon; KM12 colon.
Holding throughout (test): NCI-60 one-dose screen, 48 h (100 = growth as untreated, 0 = no growth, -100 = all killed)
Settings in all cases: 10 µM unless noted

Consider `COC(OC)C1(c2ccccc2)NC(=O)NC1=O` (stereo not drawn), for which the growth is 106% in the test with T-47D breast; 114% with BT-549 breast; 111% in the test on MDA-MB-435 melanoma; 109% in the test with SW-620 colon; 104% in the test on MCF7 breast; 99.4% in the test with HCT-116 colon. For the same molecule, the growth in the test with HCC-2998 colon was 101%; in the test on KM12 colon, 115%.
`COc1cc(NS(C)(=O)=O)ccc1Cc1c2ccccc2nc2ccccc12`: the growth in the test with T-47D breast was 33.5%; with BT-549 breast it was -13.9% (active); in the test with MDA-MB-435 melanoma it was 51.1%; in the test with SW-620 colon, 26.6%; in the test with MCF7 breast, 28%; with HCT-116 colon, 0.0983% (active). Further, the growth in the test with HCC-2998 colon is 11.9%; in the test on KM12 colon, 11.1%.
As to `CCN(CC)CCC(C(=O)O)(c1ccccc1)c1ccccc1`, the growth in the test on T-47D breast was 77.7%; in the test on BT-549 breast it was 95.6%; in the test with MDA-MB-435 melanoma it was 98.3%; in the test on SW-620 colon, 97.9%; in the test on MCF7 breast it was 91.8%; in the test with HCT-116 colon, 90.9%. For the same molecule, the figures for the growth in the test with HCC-2998 colon and with KM12 colon were 106% and 100%, respectively.
With `O=C1c2ccccc2OC=C(c2ccccc2)N1CCCCN1CCCCC1`, the growth in the test with T-47D breast was 0.353% (active); in the test with BT-549 breast it was 32.5%; in the test with MDA-MB-435 melanoma it was 67.4%; with SW-620 colon it was 71.5%; with MCF7 breast it was 38.6%; with HCT-116 colon, 27.2%. For the same molecule, the values for the growth in the test on HCC-2998 colon and with KM12 colon were 69.1% and 49.2%, respectively.
`CC1CCC(C(C)C)C(NN)C1` (stereo not drawn): the growth with T-47D breast was 80.2%; in the test on BT-549 breast, 105%; in the test on MDA-MB-435 melanoma, 110%; with SW-620 colon it was 104%; in the test with MCF7 breast, 100%; with HCT-116 colon, 106%. In addition, the growth was 97.9% with HCC-2998 colon and 105% in the test with KM12 colon.
For the molecule `Nc1nccc2c1ccn2-c1ccc(NC(=O)c2ccc(N3CCOCC3)c(C(F)(F)F)c2)cc1`, the growth in the test with T-47D breast was 39%; in the test with BT-549 breast, 26.5%; in the test with MDA-MB-435 melanoma it was -8.07% (active); in the test on SW-620 colon, -32.8% (active); in the test with MCF7 breast, -18.2% (active); in the test on HCT-116 colon, 4.53% (active). In addition, the values for the growth in the test on HCC-2998 colon and in the test on KM12 colon were 39.1% and -41.4% (active), respectively.
In the case of `CN(C)c1ncc(C#Cc2c(F)cccc2F)c2ccccc12`, the growth was 36% in the test on T-47D breast; 95.7% in the test on BT-549 breast; 105% in the test with MDA-MB-435 melanoma; 97.7% in the test with SW-620 colon; 28.5% in the test on MCF7 breast; 80.1% in the test on HCT-116 colon. Besides, the growth is 97.6% in the test with HCC-2998 colon and 98% in the test with KM12 colon.
Take `Cc1cc2c(cc1C)N(C(=O)CCl)CCN2C(=O)CCl`: the growth with T-47D breast is -34.5% (active); with BT-549 breast it was -28.3% (active); with MDA-MB-435 melanoma, -26.9% (active); with SW-620 colon, -78.2% (active); in the test with MCF7 breast, -47.6% (active); in the test with HCT-116 colon it was -34% (active). Moreover, the growth in the test with HCC-2998 colon is -97.9% (active); with KM12 colon, -85.2% (active).
Regarding `CCCCNc1cc(C(=O)O)cc(S(N)(=O)=O)c1Oc1ccccc1`, the growth is 103% with T-47D breast; 104% in the test with BT-549 breast; 99.3% in the test with MDA-MB-435 melanoma; 99.1% with SW-620 colon; 111% in the test on MCF7 breast; 110% in the test with HCT-116 colon. Besides, the growth in the test with HCC-2998 colon is 103%; in the test with KM12 colon, 107%.
`COc1cc(NC(=O)c2cc(OC)c3ccn(C)c3c2)cc2c1C[C@]1(C)CC[C@@H](O)C(C)(C)[C@H]1O2`: the growth is 57.5% in the test with T-47D breast; 36.9% in the test with BT-549 breast; 64% with MDA-MB-435 melanoma; 57.7% with SW-620 colon; 38.5% with MCF7 breast; 43.6% in the test with HCT-116 colon. Further, the growth is 74.6% in the test with HCC-2998 colon and 65.3% in the test with KM12 colon.
With `CC(/C=C/C=C(\C)[C@H](O)[C@H](C)C(=O)O[C@H]1C[C@H](C)C=C2C=C[C@@]3(C)O[C@@H](O)CC(=O)[C@]3(C)[C@H]21)=C\C=C\C(=O)O`, the growth in the test on T-47D breast is -12.3% (active); with BT-549 breast it was -21.5% (active); in the test on MDA-MB-435 melanoma, 8.57% (active); in the test with SW-620 colon, 9.52% (active); in the test with MCF7 breast, 3.12% (active); with HCT-116 colon, 2.2% (active). Moreover, the growth in the test with HCC-2998 colon is 7.5% (active); in the test with KM12 colon it was 0.481% (active).
As for `CCN(CC)CC(=O)Nc1c(C)cccc1C`, the growth in the test with T-47D breast was 107%; in the test on BT-549 breast, 97.3%; in the test on MDA-MB-435 melanoma, 104%; with SW-620 colon, 106%; with MCF7 breast, 97%; in the test on HCT-116 colon, 96.1%. In addition, the growth is 114% in the test on HCC-2998 colon and 113% in the test on KM12 colon.
Regarding `C#CC(=O)/C=C/CCCCCCC#CC(=O)CCC(=O)C#CCCCCCC/C=C/C(=O)C#C`, the growth was 24.8% with T-47D breast; -15.3% (active) with BT-549 breast; -33.6% (active) in the test on MDA-MB-435 melanoma; 8.47% (active) in the test with SW-620 colon; 21.6% with MCF7 breast; -7.8% (active) with HCT-116 colon. The growth in the test on HCC-2998 colon is 63.9%; in the test with KM12 colon, 49.2%.
`Cc1ncc(CO)c(C(=O)O)c1O`: the growth was 78.4% in the test on T-47D breast; 86.6% in the test with BT-549 breast; 106% in the test on MDA-MB-435 melanoma; 108% in the test on SW-620 colon; 98.9% in the test with MCF7 breast; 78% in the test on HCT-116 colon. Also, the growth in the test on HCC-2998 colon is 95.3%; with KM12 colon, 101%.
As to `COc1cc2c(/C=C3/C(=O)Nc4ccc(O)cc43)c(Cl)n(Cc3cc(OC)c(OC)c(OC)c3)c2cc1C`, the growth is 23.5% in the test on T-47D breast; -7.31% (active) with BT-549 breast; 2.91% (active) with MDA-MB-435 melanoma; 19.3% with SW-620 colon; 3.36% (active) with MCF7 breast; 18.1% with HCT-116 colon. Further, the growth was 85.5% in the test with HCC-2998 colon and 16.3% in the test with KM12 colon.
In the case of `COc1ccc(-c2nn(-c3ccc(NC(=O)c4ccc(Cl)c(C(F)(F)F)c4)cc3)cc2-c2ccncc2)cc1Cl`, the growth is 46.1% in the test with T-47D breast; 40.5% in the test with BT-549 breast; 23.2% with MDA-MB-435 melanoma; 16% in the test with SW-620 colon; 22.5% with MCF7 breast; 15.8% with HCT-116 colon. Further, the growth with HCC-2998 colon was 9.69% (active); in the test on KM12 colon it was 14.8%.
